Measured values reported in PubChem BioAssay (Tox21).
Inconclusive results are not listed. Entries that show only a call come without a potency. Active and inactive are the calls of the source. Unless noted, the call rests on the fitted dose curve; in most records, active means well fitted curve in the direction sought with a large enough effect in the repeat runs; inconclusive means weak or mixed curves; inactive means no such curve, though single readings can be large; an effect the other way counts as inactive or inconclusive.

How the values were obtained:
[1] = qHTS assay to identify small molecule antagonists of the estrogen related receptor (ERR) signaling pathway (AID 1224819; further: nearly all actives have a fitted effect of over 50% in size)
Procedure, shortened: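 ERR reporter cell line (NTP) plated at 2,000 cells/well, settled 6 h at 37C/5% CO2, then exposed to LOPAC compounds for 18 h at 37C. One-Glo luciferase luminescence read after 30 min at room temperature.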

[2] = qHTS assay to identify small molecule agonists of the estrogen related receptor (ERR) signaling pathway (AID 1224820)
Procedure, shortened: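 After 6 h plating (2,000 cells/well) and 18 h compound treatment at 37 C, ERR cells were lysed with One-Glo and luminescence read after 30 min at room temperature.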

[3] = system: estrogen-related receptor alpha (ERRalpha) with PGC-1alpha coactivator, human; assay: qHTS assay to identify small molecule antagonists of the estrogen related receptor signaling pathway with the pleiotropic PPARgamma coactivator (PGC) (AID 1224821; calls by dose curve; further: nearly all actives have a fitted effect of over 50% in size)
Procedure, shortened: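 Luminescence from One-Glo luciferase reagent (30 min, room temperature) measured after 18 h compound treatment at 37 °C. Cells carry the PGC/ERR reporter and were seeded 6 h prior to dosing.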

[4] = qHTS assay to identify small molecule agonists of the estrogen related receptor signaling pathway with the pleiotropic PPARgamma coactivator (PGC) (AID 1224823)
Procedure, shortened: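 Luminescence from One-Glo reagent (30 min, room temperature) was read after 18 h compound treatment at 37 C of PGC/ERR cells plated 6 h beforehand; compounds delivered in DMSO by pin tool.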

[5] = qHTS assay to identify small molecule antagonists of the estrogen related receptor signaling pathway with the pleiotropic PPARgamma coactivator (PGC) cell viability counter screen (AID 1224822;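 further: viability read after 17.5 h compound exposure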)
Procedure, shortened: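 Cytotoxicity in the PGC/ERR cell line is assessed with CellTiter-Fluor, read as fluorescence intensity 30 min after reagent addition, following 17.5 h compound treatment at 37 C.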
Potency means the concentration at half of the fitted maximal effect.

SMILES: CCOC(=O)C1=C(C)NC(C)=C(C(=O)OCC)C1c1c(F)c(F)c(F)c(F)c1F
- Potency [1]: 19.6 µM (active)
- Potency [2]: inactive
- Potency [3]: 25.6 µM (active)
- Potency [4]: inactive

SMILES: Cc1ccc(S(=O)(=O)/C=C/C#N)cc1
- Potency [1]: inactive
- Potency [2]: 17.4 µM (active)
- Potency [3]: inactive
- Potency [4]: 15.5 µM (active)

SMILES: O=C1c2ccccc2C(=O)c2c(NCCc3ccc(O)cc3)ccc(NCCc3ccc(O)cc3)c21
- Potency [1]: 18.1 µM (active)
- Potency [2]: inactive
- Potency [3]: inactive
- Potency [5]: 11.9 µM (active)
- Potency [4]: inactive

SMILES: Cc1nc(N=Nc2cc(S(=O)(=O)O)c3cc([N+](=O)[O-])cc(S(=O)(=O)O)c3c2)c(COP(=O)(O)O)c(C=O)c1O
- Potency [1]: inactive
- Potency [2]: inactive
- Potency [3]: inactive
- Potency [4]: inactive

SMILES: CC(C)c1ccc2c(c1)c(SC(C)(C)C)c(CC(C)(C)C(=O)O)n2Cc1ccc(Cl)cc1
- Potency [1]: 12.8 µM (active)
- Potency [2]: inactive
- Potency [3]: 20.3 µM (active)
- Potency [4]: inactive

SMILES: CC1(C)CCC2=C(O1)c1ccccc1C(=O)C2=O
- Potency [1]: 9.44 µM (active)
- Potency [2]: inactive
- Potency [3]: 13.3 µM (active)
- Potency [5]: 18.8 µM (active)
- Potency [4]: inactive

SMILES: C=CCc1cccc(/C=N/NC(=O)CN2CCN(Cc3ccccc3)CC2)c1O
- Potency [1]: 3.9 µM (active)
- Potency [2]: inactive
- Potency [3]: inactive
- Potency [4]: inactive

SMILES: OCC1O[C@H]([S-])C(O)[C@@H](O)[C@@H]1O.[Au+] (stereo partly specified)
- Potency [1]: 22 µM (active)
- Potency [2]: inactive
- Potency [3]: 5.11 µM (active)
- Potency [5]: 9.08 µM (active)
- Potency [4]: inactive

SMILES: Fc1ccc(C(OCCCc2cnc[nH]2)c2ccc(F)cc2)cc1
- Potency [1]: 13.9 µM (active)
- Potency [2]: inactive
- Potency [3]: 10.2 µM (active)
- Potency [4]: inactive

SMILES: COc1cc(OC)cc(-c2cc3cnc(N)nc3nc2NC(=O)NC(C)(C)C)c1
- Potency [1]: 20.3 µM (active)
- Potency [2]: inactive
- Potency [5]: inactive
- Potency [4]: inactive

SMILES: Cc1ccc(S(=O)(=O)N[C@@H](Cc2ccccc2)C(=O)CCl)cc1
- Potency [1]: inactive
- Potency [2]: inactive
- Potency [5]: 26.6 µM (active)
- Potency [4]: inactive

SMILES: O=C(/C=C/c1ccc(O)c(O)c1)OCCc1ccccc1
- Potency [1]: inactive
- Potency [2]: inactive
- Potency [3]: inactive
- Potency [5]: inactive
- Potency [4]: 14.4 µM (active)

SMILES: NS(=O)(=O)c1cccc2c1c([N+](=O)[O-])cc1nc(O)c(O)nc12
- Potency [1]: inactive
- Potency [2]: inactive
- Potency [3]: inactive
- Potency [5]: inactive
- Potency [4]: inactive

SMILES: Cn1c(=O)c(-c2c(Cl)cccc2Cl)cc2cnc(Nc3ccc(N4CCOCC4)cc3)nc21
- Potency [1]: 4.38 µM (active)
- Potency [2]: inactive
- Potency [3]: inactive
- Potency [4]: 0.0531 µM (active)
